Experimental data as given in PubChem BioAssay (NCATS).
Values joined by “and” are separate entries in the source; they are usually repeats but may differ in a detail not shown here. Equal entries are not always repeated. Records with an inconclusive call do not appear. Where a call stands in place of a potency, no number is given. A structure can be active in one record and inactive in another. Active and inactive are the calls of the source. Unless noted, calls follow the shape of the dose curve; as a rule, active = well fitted curve in the direction sought with a large enough effect; inconclusive = small, poorly fitted or top-dose-only effect, or another doubt; inactive = no such curve, though single readings can be large; an effect the other way counts as inactive or inconclusive.

Key:
[1] = biological target: Thioredoxin reductase 1, cytoplasmic (Rattus norvegicus) (UniProt O89049); experiment: qHTS Assay for Substrates of Mammalian Selenoprotein Thioredoxin Reductase 1 (TrxR1) (AID 488772);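 also: series mostly up to about 57 µM; a drop in NADPH fluorescence below the no-compound background marks a TrxR1 substrate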
Thioredoxin reductase 1, cytoplasmic (Rattus norvegicus), sequence (O89049 whole entry, looked up): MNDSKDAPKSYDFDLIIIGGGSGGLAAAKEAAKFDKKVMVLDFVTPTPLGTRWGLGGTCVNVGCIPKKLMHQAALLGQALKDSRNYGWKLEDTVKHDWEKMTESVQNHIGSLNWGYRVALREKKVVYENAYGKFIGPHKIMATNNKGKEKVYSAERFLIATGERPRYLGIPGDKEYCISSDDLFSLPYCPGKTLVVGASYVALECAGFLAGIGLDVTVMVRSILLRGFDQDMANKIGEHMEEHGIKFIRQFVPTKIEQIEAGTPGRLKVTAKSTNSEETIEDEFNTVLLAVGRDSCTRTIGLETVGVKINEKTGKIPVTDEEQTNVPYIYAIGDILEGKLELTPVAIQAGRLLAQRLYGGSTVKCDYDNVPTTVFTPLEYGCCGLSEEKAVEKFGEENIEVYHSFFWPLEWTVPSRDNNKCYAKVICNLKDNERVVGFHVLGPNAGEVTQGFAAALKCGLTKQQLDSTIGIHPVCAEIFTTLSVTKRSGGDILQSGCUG
How it was run: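 In this dual-purpose format, potential substrates are identified from the first fluorescence read after selenite addition, not from the 8-minute delta. Rat enzyme is preincubated with NADPH and then with compound at ~22 deg C.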

[2] = biological target: Thioredoxin reductase 1, cytoplasmic (Rattus norvegicus) (UniProt O89049); experiment: qHTS Assay for Inhibitors of Mammalian Selenoprotein Thioredoxin Reductase 1 (TrxR1) (AID 488773); conditions: Potency: inhibition;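 also: drop in NADPH fluorescence over an 8 min run after selenite addition; series mostly up to about 57 µM; nearly all actives have a fitted effect of over 40% in size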
How it was run: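 Inhibition is scored from the loss of NADPH fluorescence between first and last reads of an 8-min kinetic run. Selenite (400 uM) was the substrate, added after 15 min compound preincubation at room temperature.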

[3] = biological target: Flap endonuclease 1 (Homo sapiens) (UniProt P39748); experiment: qHTS Validation Assay for the Inhibitors of Human Flap endonuclease 1 (FEN1) (AID 488816); also: potency is read from the fitted curve at half-maximal effect
How it was run: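 Steps: add FEN1 (10 nM reagent) or buffer only; pin compounds; hold 15 min at room temperature; start with substrate, 50 nM final; read at 0 and 15 min; correct, normalize and fit a four-parameter Hill curve.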

[4] = biological target: M-phase phosphoprotein 8 (Homo sapiens) (UniProt Q99549); experiment: qHTS Validation Assay for Inhibitors for MPP8 Chromodomain Interactions with Methylated Histone Tails (AID 488949); also: nearly all actives have a fitted effect of over 55% in size; also: potency is read from the fitted curve at half-maximal effect
M-phase phosphoprotein 8 (Homo sapiens), sequence (Q99549 whole entry, looked up): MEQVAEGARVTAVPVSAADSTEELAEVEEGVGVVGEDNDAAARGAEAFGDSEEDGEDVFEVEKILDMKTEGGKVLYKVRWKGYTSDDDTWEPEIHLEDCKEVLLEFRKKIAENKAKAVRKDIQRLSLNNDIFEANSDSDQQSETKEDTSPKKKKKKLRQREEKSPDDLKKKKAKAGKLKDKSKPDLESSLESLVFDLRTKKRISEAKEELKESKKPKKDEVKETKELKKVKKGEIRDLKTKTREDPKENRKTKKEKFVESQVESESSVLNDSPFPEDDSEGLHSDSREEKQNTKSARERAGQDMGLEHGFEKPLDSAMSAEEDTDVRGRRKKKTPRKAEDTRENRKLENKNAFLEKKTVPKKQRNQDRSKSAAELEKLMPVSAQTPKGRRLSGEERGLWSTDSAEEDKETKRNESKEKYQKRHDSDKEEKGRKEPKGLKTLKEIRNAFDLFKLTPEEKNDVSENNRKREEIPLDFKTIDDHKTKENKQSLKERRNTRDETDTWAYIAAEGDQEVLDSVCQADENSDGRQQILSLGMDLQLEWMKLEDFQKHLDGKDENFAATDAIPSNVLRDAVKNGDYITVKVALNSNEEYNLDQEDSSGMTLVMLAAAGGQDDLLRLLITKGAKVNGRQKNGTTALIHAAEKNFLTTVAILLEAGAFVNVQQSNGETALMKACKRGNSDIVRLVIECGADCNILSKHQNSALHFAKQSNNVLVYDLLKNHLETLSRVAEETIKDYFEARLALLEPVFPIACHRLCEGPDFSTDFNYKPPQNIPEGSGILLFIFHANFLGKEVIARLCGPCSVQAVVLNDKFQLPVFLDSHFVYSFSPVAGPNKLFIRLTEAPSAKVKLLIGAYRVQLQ
How it was run: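 AlphaScreen proximity signal from streptavidin donor and Ni-chelate acceptor beads (10 ug/mL each) reported binding of MPP8 to trimethyl-K9 H3(1-18) peptide, both at 50 nM. The complex formed 30 min before a 30 min compound exposure at room temperature, in PBS pH 7.4.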

[5] = biological target: Methanococcus maripaludis chaperonin (MmCpn) (UniProt Q6LX38); experiment: High-Throughput Screening for Modulators of Cytosolic Chaperonin Activity: MmCpn Primary Screen (AID 488978);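 also: 50 nM MmCpn enzyme hydrolysing 30 µM ATP at 37 °C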
How it was run: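 ATPase activity of 50 nM MmCpn was assayed with 30 uM ATP, 10 minutes at 37C, after a 5 min compound preincubation at room temperature. ADP production was read as HTRF emission at 590 and 665 nm.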

[6] = biological target: Transient receptor potential cation channel subfamily V member 1 (Homo sapiens) (UniProt Q8NER1); experiment: HTS Assay for Compounds that Act as Enhancers of the Vanilloid Receptor 1 (AID 488979)
Transient receptor potential cation channel subfamily V member 1 (Homo sapiens), sequence (Q8NER1 whole entry, looked up): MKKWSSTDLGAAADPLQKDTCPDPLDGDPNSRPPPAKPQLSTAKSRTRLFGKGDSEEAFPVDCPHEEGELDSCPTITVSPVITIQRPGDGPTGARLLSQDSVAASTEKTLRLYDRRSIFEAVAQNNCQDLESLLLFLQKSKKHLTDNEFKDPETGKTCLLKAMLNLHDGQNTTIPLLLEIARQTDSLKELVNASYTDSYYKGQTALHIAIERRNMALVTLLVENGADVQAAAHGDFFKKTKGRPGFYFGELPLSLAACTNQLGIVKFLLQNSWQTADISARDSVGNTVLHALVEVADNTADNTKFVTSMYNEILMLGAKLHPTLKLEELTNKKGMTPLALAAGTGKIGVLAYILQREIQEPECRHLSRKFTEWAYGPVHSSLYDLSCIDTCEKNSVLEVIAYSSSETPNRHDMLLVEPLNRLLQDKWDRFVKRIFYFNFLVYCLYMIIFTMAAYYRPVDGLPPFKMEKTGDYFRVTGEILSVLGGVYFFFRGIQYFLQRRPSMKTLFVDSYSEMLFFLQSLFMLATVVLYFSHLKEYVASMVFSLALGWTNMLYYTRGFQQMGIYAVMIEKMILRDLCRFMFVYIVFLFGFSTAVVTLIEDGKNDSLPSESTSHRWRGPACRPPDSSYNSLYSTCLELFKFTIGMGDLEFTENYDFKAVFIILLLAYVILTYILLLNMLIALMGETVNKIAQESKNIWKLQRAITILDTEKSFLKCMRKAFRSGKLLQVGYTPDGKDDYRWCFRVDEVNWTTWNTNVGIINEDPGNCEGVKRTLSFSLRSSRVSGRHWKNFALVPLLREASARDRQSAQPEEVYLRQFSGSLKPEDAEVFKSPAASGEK
How it was run: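 TRPV1-expressing cells loaded with Fluo-8 calcium dye; compounds added and calcium influx read kinetically for 3 min (agonist phase), then capsaicin at EC20 added and read 2 min more for enhancement. Fluorescence ex 480/em 520 nm.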

[7] = biological target: Thyrotropin receptor (Homo sapiens) (UniProt P16473); experiment: qHTS Assay for Antagonists of the Thyroid Stimulating Hormone Receptor (AID 488980); also: series mostly up to about 58 µM
How it was run: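 Inhibition of cAMP raised by EC80 TSH (4 nM final) was read by HTRF, with lysate cAMP competing against cAMP-d2 for cryptate antibody after 30 min at room temperature. The cells were transfected HEK293 held in phosphodiesterase inhibitor RO 20-1724 at 70 uM.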

[8] = biological target: D(1A) dopamine receptor (Homo sapiens) (UniProt P21728); experiment: HTS Assay for Allosteric Agonists of the Human D1 Dopamine Receptor: Primary Screen for Agonists (AID 488981); also: potency is read from the fitted curve at half-maximal effect
D(1A) dopamine receptor (Homo sapiens), sequence (P21728 whole entry, looked up): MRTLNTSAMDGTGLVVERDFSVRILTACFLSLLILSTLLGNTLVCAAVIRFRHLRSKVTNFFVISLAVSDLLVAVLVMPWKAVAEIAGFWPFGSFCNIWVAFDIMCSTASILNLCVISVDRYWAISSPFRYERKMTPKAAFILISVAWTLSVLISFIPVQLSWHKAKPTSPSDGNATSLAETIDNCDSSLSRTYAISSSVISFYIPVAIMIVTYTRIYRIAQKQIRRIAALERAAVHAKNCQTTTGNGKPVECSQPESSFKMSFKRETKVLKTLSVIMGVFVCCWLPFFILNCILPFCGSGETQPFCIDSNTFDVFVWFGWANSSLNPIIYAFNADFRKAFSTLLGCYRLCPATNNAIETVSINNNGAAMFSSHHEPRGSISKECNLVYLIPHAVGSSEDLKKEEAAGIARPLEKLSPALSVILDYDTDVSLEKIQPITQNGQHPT
How it was run: (§1)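 Tetracycline-induced HEK293 T-REx cells force-coupled to calcium signalling were incubated overnight at 30 C and dye-loaded at room temperature. Calcium flux over 180 s after compound addition flagged agonists; a further 180 s read after EC20 dopamine flagged potentiators.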

[9] = biological target: D(1A) dopamine receptor (Homo sapiens) (UniProt P21728); experiment: HTS Assay for Allosteric Agonists of the Human D1 Dopamine Receptor: Primary Screen for Potentiators (AID 488982)
How it was run: as §1

[10] = biological target: D(1A) dopamine receptor (Homo sapiens) (UniProt P21728); experiment: HTS Assay for Allosteric Agonists of the Human D1 Dopamine Receptor: Primary Screen for Antagonists (AID 488983);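 also: calcium flux response to an EC80 dopamine challenge measured with no-wash dye; nearly all actives have a fitted effect of over 65% in size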; also: potency is read from the fitted curve at half-maximal effect
How it was run: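 Calcium flux readout, no-wash dye, inducible HEK293 T-REx D1 line (force-coupled). Compound added after 10 s baseline, 180 s kinetic read; then dopamine at EC80, further 180 s read.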

[11] = Validation screen for small molecules that induce genotoxicity in human embryonic kidney (HEK293T) cells expressing luciferase-tagged ELG1 (AID 493106)
How it was run: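 qHTS format; 2,000 HEK293T ELG1-luc cells/well; 23 nL compound via pin tool; 16 hr, 37 °C/5% CO2; ONE-Glo, 30 min RT; luminescence read.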

[12] = biological target: ATPase family AAA domain-containing protein 5 (Homo sapiens) (UniProt Q96QE3); experiment: Validation screen for small molecules that inhibit ELG1-dependent DNA repair in human embryonic kidney (HEK293T) cells expressing luciferase-tagged ELG1 (AID 493107); also: nearly all actives have a fitted effect of over 70% in size; also: potency is read from the fitted curve at half-maximal effect
ATPase family AAA domain-containing protein 5 (Homo sapiens), sequence (Q96QE3 whole entry, looked up, the tested form may be a part): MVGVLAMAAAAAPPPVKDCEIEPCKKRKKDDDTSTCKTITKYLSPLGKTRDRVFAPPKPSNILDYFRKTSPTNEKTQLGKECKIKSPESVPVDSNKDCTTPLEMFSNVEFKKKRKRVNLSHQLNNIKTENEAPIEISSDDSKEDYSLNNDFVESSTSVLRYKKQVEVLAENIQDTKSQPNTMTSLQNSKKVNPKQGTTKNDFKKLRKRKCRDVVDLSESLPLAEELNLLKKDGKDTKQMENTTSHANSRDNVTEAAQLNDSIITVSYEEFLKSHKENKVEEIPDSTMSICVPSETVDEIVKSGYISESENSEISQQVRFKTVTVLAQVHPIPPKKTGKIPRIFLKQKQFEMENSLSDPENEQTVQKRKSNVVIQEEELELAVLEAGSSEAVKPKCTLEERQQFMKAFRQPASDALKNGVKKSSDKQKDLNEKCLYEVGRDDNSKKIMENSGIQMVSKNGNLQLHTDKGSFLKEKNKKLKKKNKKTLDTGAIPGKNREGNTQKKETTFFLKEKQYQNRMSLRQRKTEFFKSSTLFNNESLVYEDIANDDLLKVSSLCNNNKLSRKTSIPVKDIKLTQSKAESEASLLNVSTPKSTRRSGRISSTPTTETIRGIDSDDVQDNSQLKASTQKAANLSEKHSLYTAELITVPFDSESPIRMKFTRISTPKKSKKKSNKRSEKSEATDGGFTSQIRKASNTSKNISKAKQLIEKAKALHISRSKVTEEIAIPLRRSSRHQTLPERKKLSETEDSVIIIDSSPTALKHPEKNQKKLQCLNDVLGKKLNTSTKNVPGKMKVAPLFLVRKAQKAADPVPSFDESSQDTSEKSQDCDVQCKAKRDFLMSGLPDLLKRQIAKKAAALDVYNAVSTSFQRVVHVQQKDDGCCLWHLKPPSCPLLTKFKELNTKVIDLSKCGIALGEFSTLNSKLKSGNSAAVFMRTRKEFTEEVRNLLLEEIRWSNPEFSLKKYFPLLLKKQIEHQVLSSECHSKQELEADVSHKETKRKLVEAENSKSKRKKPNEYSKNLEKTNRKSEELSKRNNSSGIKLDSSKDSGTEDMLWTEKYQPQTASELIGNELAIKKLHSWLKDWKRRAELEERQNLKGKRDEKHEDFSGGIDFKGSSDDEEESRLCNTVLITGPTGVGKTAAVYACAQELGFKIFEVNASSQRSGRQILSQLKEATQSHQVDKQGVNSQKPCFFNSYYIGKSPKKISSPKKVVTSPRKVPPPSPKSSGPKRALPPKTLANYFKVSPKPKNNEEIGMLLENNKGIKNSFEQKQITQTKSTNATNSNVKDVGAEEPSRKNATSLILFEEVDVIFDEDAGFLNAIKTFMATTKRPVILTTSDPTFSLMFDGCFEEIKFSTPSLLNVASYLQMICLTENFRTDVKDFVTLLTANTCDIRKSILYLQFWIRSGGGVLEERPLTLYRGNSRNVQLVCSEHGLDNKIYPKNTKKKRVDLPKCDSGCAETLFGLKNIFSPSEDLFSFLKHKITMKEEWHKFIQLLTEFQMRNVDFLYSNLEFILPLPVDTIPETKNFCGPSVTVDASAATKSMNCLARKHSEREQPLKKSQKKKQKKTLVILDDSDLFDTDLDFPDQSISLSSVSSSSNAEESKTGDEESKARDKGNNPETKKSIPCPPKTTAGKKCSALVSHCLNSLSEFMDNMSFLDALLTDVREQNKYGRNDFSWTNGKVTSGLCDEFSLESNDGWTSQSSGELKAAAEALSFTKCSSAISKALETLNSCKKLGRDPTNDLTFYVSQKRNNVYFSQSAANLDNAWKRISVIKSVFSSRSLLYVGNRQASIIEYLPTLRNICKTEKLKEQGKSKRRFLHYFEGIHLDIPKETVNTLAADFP
How it was run: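 ELG1-luciferase HEK293T reporter; 5-fluorouridine + compound/DMSO, 16 hr, 37 °C, 5% CO2; ONE-Glo 30 min RT; luminescence read, qHTS format.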

[13] = biological target: Thyrotropin-releasing hormone receptor (Homo sapiens) (UniProt P34981); experiment: qHTS for Small Molecule Agonists and Allosteric Enhancers of Human TRH Receptor: Validation Screen for Agonists (AID 493127;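 active = calcium activation more than 3 SD above the typical response in the agonist read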;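 also: intracellular calcium rise by fluo-8 fluorescence before TRH EC20 addition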); conditions: TRH receptor agonist cell assay; at 2 µM; stronger effect = higher value
How it was run: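 Read-out: intracellular calcium release measured kinetically by FDSS (fluo-8, ex 480/em 530 nm), 1 reading/s after a 10-cycle baseline. TRHR cells, 2000/well, cultured 18 h at 33.5C, dye-loaded at room temp. Compound-evoked positive calcium signal flags agonists.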

[14] = qHTS for Inhibitors of Cell Surface uPA Generation: Validation Assay (AID 493164);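 also: RAW 264.7 macrophage cells exposed to compound for 18 h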
How it was run: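 Compounds are titrated over seven points (2.45 nM–38.3 uM final) onto pre-plated RAW 264.7 cells and incubated for 18 h. Retained intracellular ATP, measured with ATP-Lite, indicates blocked lethal factor entry.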

[15] = biological target: Galactokinase (Homo sapiens) (UniProt P51570); experiment: qHTS Validation Assay for Inhibitors of Human Galactokinase (GALK) (AID 493189)
How it was run: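 Inhibition was measured as remaining ATP, detected by luciferase luminescence after a 1 h room-temperature reaction. Final conditions: 5 nM GALK, 100 uM galactose, 35 uM ATP, pH 8.0 HEPES buffer.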

[16] = Nrf2 qHTS screen for inhibitors: Validation (AID 493153; active = well fitted inhibition curve with a large enough effect in the main read-out, with a control signal flat, not every such curve was filed as active); conditions: Potency: luciferase luminescence; viability change: measured here: cytotoxicity max response
How it was run: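 Concentration-response test in A549 ARE_Fluc reporter cells (5% FBS OPTI-MEM), compound exposure 18-24 h at 37°C, 5% CO2. Cell viability measured first by CellTiter-Fluor fluorescence; ARE-driven luciferase luminescence then measured as Nrf2 activity.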

[17] = biological target: Chromobox protein homolog 1 (Homo sapiens) (UniProt P83916); experiment: qHTS Validation Assay for Inhibitors of HP1-beta Chromodomain Interactions with Methylated Histone Tails (AID 488953); also: nearly all actives have a fitted effect of over 50% in size; also: potency is read from the fitted curve at half-maximal effect
How it was run: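 AlphaScreen proximity readout: streptavidin donor and Ni-chelate acceptor beads, 10 ug/mL final, 30 min dark, RT. Complex of 50 nM HP1-beta and 50 nM b-H3(1-18)K9me3 formed 30 min, then compound-treated 30 min; PBS pH 7.4/0.01% Tween-20.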

[18] = biological target: ATP-dependent 6-phosphofructokinase (Trypanosoma brucei brucei) (UniProt O15648); experiment: qHTS Assay to Find Inhibitors of T. brucei phosphofructokinase: hit validation (AID 492961); also: potency is read from the fitted curve at half-maximal effect
ATP-dependent 6-phosphofructokinase (Trypanosoma brucei brucei), sequence (O15648 whole entry, looked up): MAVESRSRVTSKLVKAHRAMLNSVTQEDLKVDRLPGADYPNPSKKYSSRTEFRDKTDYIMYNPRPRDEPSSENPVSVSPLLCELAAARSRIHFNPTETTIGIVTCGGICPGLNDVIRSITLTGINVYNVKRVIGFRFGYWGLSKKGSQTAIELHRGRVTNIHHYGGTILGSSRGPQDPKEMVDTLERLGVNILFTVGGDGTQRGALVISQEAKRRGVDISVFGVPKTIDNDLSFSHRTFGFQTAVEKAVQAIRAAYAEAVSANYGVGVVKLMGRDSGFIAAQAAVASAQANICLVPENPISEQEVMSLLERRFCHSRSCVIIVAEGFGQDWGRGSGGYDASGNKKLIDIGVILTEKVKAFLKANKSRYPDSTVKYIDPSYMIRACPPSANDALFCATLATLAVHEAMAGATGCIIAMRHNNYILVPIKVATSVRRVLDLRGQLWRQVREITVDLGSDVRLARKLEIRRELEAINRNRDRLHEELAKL
How it was run: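 Percent activity derived from corrected luminescence, normalized between 0x and 1x enzyme controls, then fitted to concentration-response curves. Conditions: 1.25 nM PFK, 0.1 mM ATP, 0.5 mM F6P, 45 min RT.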

[19] = Validation screen for small molecules that induce DNA re-replication in SW480 colon adenocarcinoma cells (AID 504364)
How it was run: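 Read-out: total Hoechst intensity of nuclei by fluorescence scanning imager; hits raise the fraction of nuclei with elevated DNA content. Cells received compound for 48 hr at 37 C before a 40 min stain.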

Row | SMILES | outcome [1] | Potency [2] | Potency [3] | Potency [4] | outcome [5] | outcome [6] | outcome [7] | Potency [8] | Potency [9] | Potency [10] | Potency [11] | Potency [12] | activation [13] | outcome [14] | outcome [15] | Potency [16] | viability change [16] | Potency [17] | Potency [18] | Potency [19]
1 | COc1ccc2[nH]c3c(c2c1)CCNC3 | inactive | inactive | inactive | inactive | inactive | inactive | inactive | inactive | inactive | inactive | inactive | inactive | 1.56% (inactive) | inactive | inactive |  |  |  |  | 
2 | CCCN1CC[C@@H]2c3cc(O)ccc3CC[C@@H]21 | inactive |  | inactive | inactive | inactive | inactive | inactive |  | inactive |  | inactive | inactive | -5.31% (inactive) | inactive |  | inactive | 9.01% |  |  | 
3 | C=CCN1CCc2cccc3c2[C@H]1Cc1ccc(O)c(O)c1-3 | inactive |  | inactive |  | inactive |  |  | 0.794 µM (active) | inactive | 0.398 µM (active) | inactive |  |  | inactive |  | inactive | 1.3% | 44.7 µM (active) |  | 
4 | c1ccc2cc(CC3=NCCN3)ccc2c1 | inactive |  | inactive | inactive | inactive | inactive |  |  | inactive | inactive | inactive | inactive |  | inactive |  | inactive | -5.88% | inactive | inactive | 
5 | c1ccc2c(c1)[I+]c1ccccc1-2 | inactive |  |  | inactive | inactive | inactive | inactive | inactive | inactive | inactive | inactive | 10.3 µM (active) | -4.44% (inactive) |  | inactive |  |  | inactive |  | 
6 | N[C@@H](Cn1oc(=O)[nH]c1=O)C(=O)O | inactive |  | inactive | inactive | inactive | inactive | inactive |  | inactive | inactive | inactive | inactive | -0.562% (inactive) | inactive | inactive | inactive | -3.31% | inactive |  | 
7 | CNc1ccc2oc(C[C@H]3O[C@@]4(CC[C@H]3C)O[C@H]([C@H](C)C(=O)c3ccc[nH]3)[C@H](C)C[C@H]4C)nc2c1C(=O)O | inactive |  | inactive | inactive | inactive |  |  |  |  |  | inactive | 13 µM (active) | 0.125% (inactive) | inactive |  |  |  | 0.006 µM (active) |  | 
8 | CN1CC[C@@]2(C)c3cc(OC(=O)Nc4ccccc4)ccc3N(C)[C@@H]12 | inactive |  | inactive | inactive | inactive |  |  | inactive | inactive | inactive | inactive | inactive |  | inactive |  | inactive | -13.9% |  |  | 
9 | OCc1cnc[nH]1 | inactive |  | inactive | inactive | inactive | inactive | inactive |  |  | inactive | inactive | inactive | 1% (inactive) |  |  | inactive | 1.78% | inactive |  | inactive
10 | O=c1c2ccccc2[se]n1-c1ccccc1 | inactive |  | inactive | 5.01 µM (active) and 2.99 µM (active) | inactive |  | inactive |  | inactive | inactive | inactive |  | 3.06% (inactive) |  | inactive | inactive | 3.13% | 25.1 µM (active) | 11.2 µM (active) | 
11 | C[C@@H]1O[C@@H](O[C@H]2C[C@@H](O)[C@]3(CO)[C@@H]4C(CC[C@]3(O)C2)[C@@]2(O)CC[C@H]([C@@H]3COC(=O)C3)[C@@]2(C)C[C@H]4O)[C@H](O)[C@H](O)[C@H]1O (stereo partly drawn) | inactive |  | inactive | inactive | inactive |  |  | inactive | inactive | inactive | inactive | 2.06 µM (active) |  | inactive |  |  |  | inactive |  | 
12 | CC(N)[C@H](O)c1ccc(O)c(O)c1 (stereo partly drawn) | inactive |  | 2.67 µM (active) | 29.9 µM (active) | inactive | inactive |  | inactive | inactive | inactive | inactive | inactive | 1.12% (inactive) |  |  | inactive | -3.08% |  |  | inactive
13 | Oc1ccc2c3c1O[C@H]1c4oc5ccccc5c4C[C@@]4(O)C(C2)N(CC2CC2)CCC314 (stereo partly drawn) | inactive |  | inactive | inactive | inactive | inactive | inactive | inactive | inactive | inactive | inactive | inactive | 1.94% (inactive) | inactive | inactive |  |  | inactive |  | 
14 | C[N+]1(C)C2CCC1CC(OC(=O)c1c[nH]c3ccccc13)C2 (stereo not drawn) | inactive |  | inactive | inactive and 8.44 µM (active) | inactive | inactive | inactive |  | inactive | inactive | inactive | inactive | 0.188% (inactive) | inactive | inactive | inactive | 2.15% | inactive | inactive | 
